In PubChem BioAssay (NCI) one finds growth data, which are given here for 40 compounds.

The panel holds about 83,000 compounds, 20% with a hit somewhere; the sample as a whole holds those more often.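 Cells were grown in 96-well plates and exposed to the test compound at a single concentration for 48 hours; results are reported as percent growth, with values below 10 considered active.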 The source made the active and inactive calls.

The test has as its system HL-60(TB) leukemia. In words: NCI-60 one-dose screen, 48 h (100 = growth as untreated, 0 = no growth, -100 = all killed). The following applies: 10 µM unless noted.
As for `O=S(=O)(O)c1cccnc1`, the growth was 61.8% (inactive).

On to `COc1ccc(C2C(N)=NNC2c2cccc(O)c2)cc1` (stereo not given), for which the growth was 97.9% (inactive). With `CC(Oc1ccc(C(=O)O)cc1C(F)(F)F)c1ccc(Oc2ccccc2)cn1` (stereo not given), the growth was 101% (inactive). Under `O=C(Nc1ccncc1)C(=O)c1cn(S(=O)(=O)c2cccc3ccccc23)c2ccccc12` stands 64% (inactive). Regarding `CN1C(=O)C(=Cc2coc3ccc(Br)cc3c2=O)C(=O)N(C)C1=O`, the growth was 111% (inactive). Next, `O=C1NC(=O)c2c(CCCSc3nc4ccccc4c(=O)n3CCc3ccccc3)cccc21`: 111% (inactive).

On to `O=c1ccn(C2OC(F)(CO)C(O)C2F)c(=O)[nH]1` (stereo not given), for which the growth is 114% (inactive). Under `CSc1ncccc1C(=O)OCC(=O)Nc1oc(C)c2c(C)n[nH]c(=O)c12` stands 98.2% (inactive). Under `COc1cc(OC)cc(-c2n/c(=C\c3c(O)[nH]c4ccc(Cl)cc34)cc3c2=Nc2ccccc2-3)c1` stands 90.2% (inactive). Next, `CS(=O)(=O)Nc1cc(-c2ccc3ncnc(Nc4ccc(OCc5ccccn5)c(Cl)c4)c3c2)cnc1Cl`: 4.82% (active); `Cc1ccc(NC2=CC(=O)C(=O)c3ccccc32)cc1`: 18.4% (inactive). `O=C(CCc1nnc(Cn2ccnc2)o1)c1nc2ccccc2[nH]1`: the growth was 106% (inactive). Next, `Cn1ccnc1C(=O)/C=C/c1ccc(C(=O)Nc2ccccc2F)cc1`: 5.22% (active).

In the case of `COc1ccc(/C(=N\N)C(=O)c2ccccc2)cc1` (tested in a mixture with another compound), the growth is 77.8% (inactive). Next, `CCOc1ccc(/C=N\N=C\c2ccc(OCC)cc2)cc1`: 76.6% (inactive). Under `CCOC(=O)C/C(C)=N\O` stands 94.5% (inactive); under `COc1ccc(C2C3=C(COC3=O)N(CCO)c3cc4c(cc32)OCCO4)cc1OC` (stereo not given), 6.34% (active); under `S=C=NP1(N=C=S)=NP(N=C=S)(N=C=S)=NP(N=C=S)(N=C=S)=NP(N=C=S)(N=C=S)=N1` (stereo not given), 60.7% (inactive). Next, `Cn1cc(-c2cc3ncnc(Nc4ccc(CC(=O)Nc5cc(C(C)(C)C)nn5C)cc4)c3s2)cn1`: 63.4% (inactive); `Cc1cc(N2CCCCC2)nc(NC2CCCC(Nc3ccnc4cc(Cl)ccc34)C2)n1` (stereo not given): -63.6% (active). On to `ONc1nc(NO)c2[nH]cnc2n1`, for which the growth is 15.1% (inactive). Under `c1ccc(-c2nc3sc(-c4ccccc4)cn3n2)cc1` stands 78.8% (inactive); under `CCn1cc(/C=C2\Oc3cc(OCC#N)ccc3C2=O)c2cc(OC)ccc21`, -31% (active); under `COc1cc2ncnc(Nc3ccc(S(=O)(=O)Nc4nccs4)cc3)c2cc1OCCCN1CCCC1`, 109% (inactive).

On to `CCN(CC)c1cc(N)c(Cc2c(N)cc(N(CC)CC)cc2Cl)c(Cl)c1`, for which the growth is -8.28% (active). Next, `COc1ccc(N2CCC(=S)NC2=S)cc1`: 99% (inactive). Consider `COc1ccc(-c2cnc3ccnn3c2-c2cc(OC)c(OC)c(OC)c2)cc1`, for which the growth was -22% (active). Under `O=C(Nc1cccc(-n2cc(-c3ccncc3)c(-c3ccc(Cl)c(O)c3)n2)c1)Nc1cc(C(F)(F)F)cc(C(F)(F)F)c1` stands -18.3% (active); under `COc1cc(-c2csc(NC(=O)Nc3cc(Cl)cc(Cl)c3)n2)cc(OC)c1OC`, 34.9% (inactive). Take `C=C(c1ccc(C(=O)O)c(F)c1)c1cc2c(cc1C)C(C)(C)C=CC2(C)C`: the growth was 86.3% (inactive). Under `CC(=O)N1N=C(c2ccc(Cl)cc2)CC1c1c(C)nn(-c2ccccc2)c1N(C)Cc1ccccc1` (stereo not given) stands 82.4% (inactive); under `c1c[nH]c(CNC2CCCCC2)c1`, 263% (inactive). Next, `CCOC(=O)c1csc(NC(=O)COc2cccc(/C=C3\Oc4cc(OC)ccc4C3=O)c2)n1`: 61.3% (inactive). Consider `CCOC(=O)CC1CSC(N/N=C(/C)c2cccc(C(F)(F)F)c2)=N1` (stereo not given), for which the growth is 101% (inactive). In the case of `Cc1nccc2c3ccc(OCc4cn(-c5ccc(Br)cc5)nn4)cc3n(CCCc3ccccc3)c12`, the growth was 46.1% (inactive).

For the compound `O=c1[nH]c(O)c(/C=C2/C=Nc3ccccc32)[nH]1`, the growth was 35.4% (inactive). Next, `O=C1NCCN1/N=C/c1c(Cl)nc2n1CCS2`: 72.2% (inactive); `CCS(=O)(=O)OCCCl`: 86.7% (inactive). Regarding `CCN1C(=O)N(CC)C2C1NN=c1s/c(=C3\C(=O)Nc4ccccc43)c(=O)n12` (stereo not given), the growth is -25% (active).

On to `COC(=O)/C=C1\S/C(=N\NC(=O)c2cc3ccc2/C=C\c2ccc(cc2)/C=C\3)N(Cc2ccccc2)C1=O`, for which the growth is -5.46% (active).
